The source of these data is the supplement of paper PMC7411054.

Structures can show the parent of a compound that is named as a salt.

Assay in all cases: lowest phenotypically active concentration; higher = less potent
Holding throughout (details): treatment time: 24 h

One experiment has as its system A549-CANX-COX4. The procedure, abridged:
(§1)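 After 24 h at 0.3, 1, 3 or 9 µM, with four wells per treatment, fifteen gene-edited A549, HepG2 and WPMY1 reporter lines carrying BFP, GFP and RFP/FusionRed were imaged live. Each well's live-cell features were expressed relative to solvent control wells. Deviation required ≥3 of 4 wells past the 95th percentile of control Euclidean distances, and reproducibility a median replicate Pearson correlation over the 95th percentile of non-replicates. Phenotypic activity rested on both.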

Another experiment concerns A549-TP53BP1-CLTA. Summed up:
as §1

A further experiment has as its system WPMY1-ACTB-RAB5A. Summed up: as §1
The test system of the next experiment is WPMY1-CANX-COX4. The procedure, abridged: as §1
The next experiment has as its system WPMY1-TP53BP1-CLTA. The procedure, abridged: as §1
Another experiment relates to WPMY1-TUBA1B-RELA. Summed up:
as §1

The next experiment has as its system HepG2-CANX-COX4. Summed up:
as §1

For another experiment, the system named is HepG2-TP53BP1-CLTA. The procedure, abridged: as §1
A further experiment deals with HepG2-GM130-SQSTM1. Summed up: as §1
In another experiment the test system is HepG2-TUBA1B-RELA. Summed up: as §1

In the case of `COc1ccc(-c2cnc(-c3cccc4c3-c3ccccc3C4=O)o2)cc1`, the “lowest phenotypically active concentration” value in the experiment with A549-CANX-COX4, in the experiment on A549-TP53BP1-CLTA, in the experiment on WPMY1-ACTB-RAB5A, with WPMY1-CANX-COX4, in the experiment on WPMY1-TP53BP1-CLTA and in the experiment on WPMY1-TUBA1B-RELA was no more than 0.3 µM in each case.

Regarding `COc1c(Cl)cc2c([nH]c3cnccc32)c1NC(=O)c1cccnc1C` [ML 120B dihydrochloride], the “lowest phenotypically active concentration” value in the experiment with A549-CANX-COX4, with HepG2-CANX-COX4 and in the experiment with HepG2-TP53BP1-CLTA was 9 µM throughout.

In the case of `CCCCOc1c(C(=O)c2c(F)cc(C)cc2F)cnc2[nH]ncc12`, the “lowest phenotypically active concentration” value is no more than 0.3 µM in the experiment with A549-CANX-COX4; 9 µM with HepG2-GM130-SQSTM1; 3 µM with HepG2-TP53BP1-CLTA; no more than 0.3 µM in the experiment on HepG2-TUBA1B-RELA; no more than 0.3 µM in the experiment on WPMY1-ACTB-RAB5A; no more than 0.3 µM in the experiment with WPMY1-CANX-COX4. Also, in the experiment on WPMY1-TUBA1B-RELA, the “lowest phenotypically active concentration” value is 3 µM.

Consider `C=C1CC[C@@H]2[C@](C)(CO)[C@H](O)CC[C@@]2(C)[C@@H]1C/C=C1/C(=O)OC[C@H]1O` [Andrographolide], for which the “lowest phenotypically active concentration” value turned out to be 9 µM in the experiment with A549-CANX-COX4; 3 µM in the experiment on HepG2-CANX-COX4; 1 µM in the experiment on HepG2-GM130-SQSTM1; 3 µM in the experiment on HepG2-TP53BP1-CLTA; 3 µM with HepG2-TUBA1B-RELA; 9 µM with WPMY1-TUBA1B-RELA.

In the case of `CN(C)CC(=O)Nc1ccc2[nH]c(=O)c3ccccc3c2c1` [PJ 34 hydrochloride], the “lowest phenotypically active concentration” value with A549-CANX-COX4, in the experiment on HepG2-CANX-COX4, with HepG2-GM130-SQSTM1, in the experiment with HepG2-TP53BP1-CLTA, in the experiment on HepG2-TUBA1B-RELA and with WPMY1-ACTB-RAB5A was 9 µM in each case. For the same compound, the “lowest phenotypically active concentration” value in the experiment on WPMY1-CANX-COX4 was 3 µM; in the experiment on WPMY1-TUBA1B-RELA, 9 µM.

For `O=c1cc(-c2ccccc2)oc2c(O)c(O)ccc12` [7,8-Dihydroxyflavone], the “lowest phenotypically active concentration” value with A549-CANX-COX4, with HepG2-CANX-COX4, in the experiment with HepG2-GM130-SQSTM1, in the experiment with WPMY1-ACTB-RAB5A, with WPMY1-CANX-COX4 and in the experiment with WPMY1-TUBA1B-RELA was 9 µM in each case.

For the compound `CC(C)C(=O)SCCCCCCC(=O)Nc1nc(-c2ccccc2)cs1`, the “lowest phenotypically active concentration” value in the experiment on A549-CANX-COX4 was 1 µM; in the experiment with HepG2-CANX-COX4, 3 µM; with WPMY1-ACTB-RAB5A, 1 µM; in the experiment with WPMY1-CANX-COX4 it was 1 µM; with WPMY1-TP53BP1-CLTA, 9 µM; with WPMY1-TUBA1B-RELA it was 1 µM.

Regarding `CN1CCc2cccc3c2[C@H]1Cc1ccc(O)c(O)c1-3` [r(-)-apomorphine], the “lowest phenotypically active concentration” value with A549-CANX-COX4, in the experiment with A549-TP53BP1-CLTA, in the experiment on WPMY1-ACTB-RAB5A, in the experiment with WPMY1-CANX-COX4 and in the experiment with WPMY1-TUBA1B-RELA was 9 µM each time.

`N#C/C(=C/c1ccc(O)c(O)c1)C(=O)NCCCCc1ccccc1`: the “lowest phenotypically active concentration” value in the experiment with A549-CANX-COX4, with HepG2-CANX-COX4, in the experiment on HepG2-GM130-SQSTM1, in the experiment on HepG2-TP53BP1-CLTA, in the experiment with WPMY1-ACTB-RAB5A and in the experiment on WPMY1-CANX-COX4 was 9 µM throughout. In addition, the “lowest phenotypically active concentration” value with WPMY1-TP53BP1-CLTA and in the experiment with WPMY1-TUBA1B-RELA was 9 µM in each case.

`Cc1cc(F)c(Nc2ncnc3cc(OCc4ccccc4)ccc23)cc1O`: the results for the “lowest phenotypically active concentration” value in the experiment with A549-CANX-COX4, in the experiment on WPMY1-CANX-COX4 and in the experiment with WPMY1-TUBA1B-RELA were 9 µM, 3 µM and 9 µM, respectively.

Turning to `CCn1c(=O)n([C@H]2CCCN(c3nccc(-c4cc5ccccc5o4)n3)C2)c2ccccc21`, the “lowest phenotypically active concentration” value in the experiment with A549-CANX-COX4 worked out at 3 µM; in the experiment on A549-TP53BP1-CLTA, 9 µM; in the experiment on WPMY1-CANX-COX4, 3 µM.

Consider `C=C1C(=O)O[C@@H]2[C@H]3O[C@]3(C)CCC=C(C)CC[C@@H]12` [Parthenolide], for which the “lowest phenotypically active concentration” value in the experiment on A549-CANX-COX4 worked out at 9 µM; in the experiment with HepG2-CANX-COX4, 9 µM; with HepG2-GM130-SQSTM1, 3 µM; with WPMY1-ACTB-RAB5A, 9 µM; with WPMY1-CANX-COX4 it was 9 µM; in the experiment with WPMY1-TUBA1B-RELA, 9 µM.

`COc1cc2ncnc(Nc3cccc(Br)c3)c2cc1OC`: the “lowest phenotypically active concentration” value in the experiment with A549-CANX-COX4 was 1 µM; in the experiment on A549-TP53BP1-CLTA, no more than 0.3 µM; in the experiment with HepG2-GM130-SQSTM1, 9 µM; in the experiment with HepG2-TP53BP1-CLTA, 9 µM; in the experiment with HepG2-TUBA1B-RELA, 9 µM; in the experiment with WPMY1-CANX-COX4, 9 µM. Moreover, the “lowest phenotypically active concentration” value in the experiment on WPMY1-TP53BP1-CLTA was 3 µM.

Regarding `COc1cc2c(cc1NS(=O)(=O)c1ccc(Br)cc1C)n(C)c(=O)n2C`, the “lowest phenotypically active concentration” value was determined as 9 µM in the experiment with A549-CANX-COX4; 9 µM in the experiment on A549-TP53BP1-CLTA; 3 µM with HepG2-CANX-COX4; 9 µM with HepG2-GM130-SQSTM1; 3 µM in the experiment on HepG2-TUBA1B-RELA.

On to `CCCCc1oc2ccc(NS(C)(=O)=O)cc2c1C(=O)c1ccc(OCCCN(CCCC)CCCC)cc1` [dronedarone], for which the “lowest phenotypically active concentration” value is 9 µM in the experiment on A549-CANX-COX4; 9 µM in the experiment on HepG2-GM130-SQSTM1; 9 µM in the experiment on HepG2-TP53BP1-CLTA; 3 µM in the experiment with HepG2-TUBA1B-RELA; 9 µM in the experiment with WPMY1-ACTB-RAB5A; 9 µM with WPMY1-CANX-COX4. Besides, the “lowest phenotypically active concentration” value with WPMY1-TP53BP1-CLTA and in the experiment on WPMY1-TUBA1B-RELA was 9 µM in each case.

`O=c1c(-c2ccc(O)cc2)coc2cc(O[C@@H]3O[C@H](CO)[C@@H](O)[C@H](O)[C@H]3O)cc(O)c12` [Genistin]: the “lowest phenotypically active concentration” value in the experiment with A549-CANX-COX4, in the experiment with A549-TP53BP1-CLTA, in the experiment on WPMY1-ACTB-RAB5A, in the experiment with WPMY1-CANX-COX4 and in the experiment with WPMY1-TP53BP1-CLTA was 9 µM throughout.

In the case of `Nc1ncnc2[nH]nc(Nc3ccc(F)cc3)c12`, the “lowest phenotypically active concentration” value in the experiment on A549-CANX-COX4, in the experiment on HepG2-GM130-SQSTM1, in the experiment with HepG2-TP53BP1-CLTA, in the experiment on HepG2-TUBA1B-RELA, in the experiment on WPMY1-ACTB-RAB5A and in the experiment on WPMY1-CANX-COX4 was 9 µM in each case. The “lowest phenotypically active concentration” value in the experiment on WPMY1-TP53BP1-CLTA and in the experiment with WPMY1-TUBA1B-RELA was 9 µM each time.

With `CC(C)n1c(/C=C/[C@@H](O)C[C@@H](O)CC(=O)O)c(-c2ccc(F)cc2)c2ccccc21` [fluvastatin], the “lowest phenotypically active concentration” value is 9 µM in the experiment on A549-CANX-COX4; 9 µM with A549-TP53BP1-CLTA; 3 µM in the experiment with HepG2-CANX-COX4; 1 µM with HepG2-GM130-SQSTM1; 3 µM with HepG2-TP53BP1-CLTA; 3 µM with HepG2-TUBA1B-RELA. The “lowest phenotypically active concentration” value in the experiment on WPMY1-ACTB-RAB5A was determined as 1 µM; in the experiment on WPMY1-CANX-COX4 it was 3 µM; with WPMY1-TP53BP1-CLTA, 9 µM; in the experiment with WPMY1-TUBA1B-RELA, 3 µM.

With `c1cc(-c2cc(C3CCNCC3)[nH]n2)ccn1`, the “lowest phenotypically active concentration” value with A549-CANX-COX4, with HepG2-CANX-COX4, with WPMY1-ACTB-RAB5A and in the experiment with WPMY1-CANX-COX4 was 9 µM in each case.

For `OCc1cc(C(O)CNCCCCCCOCCCCc2ccccc2)ccc1O` (configuration not stated) [salmeterol], the “lowest phenotypically active concentration” value in the experiment with A549-CANX-COX4 amounted to 9 µM; in the experiment on HepG2-GM130-SQSTM1 it was 9 µM; with HepG2-TP53BP1-CLTA, 9 µM; in the experiment with HepG2-TUBA1B-RELA, 9 µM; in the experiment on WPMY1-ACTB-RAB5A, 9 µM; with WPMY1-CANX-COX4, 3 µM. In addition, the “lowest phenotypically active concentration” value in the experiment on WPMY1-TP53BP1-CLTA and in the experiment with WPMY1-TUBA1B-RELA was 9 µM each time.

For `Cc1nnc(-c2ccc3occ(-c4ccc(S(C)=O)cc4)c3c2)o1` (configuration not stated), the “lowest phenotypically active concentration” value worked out at 9 µM in the experiment on A549-CANX-COX4; 9 µM in the experiment with A549-TP53BP1-CLTA; 9 µM with HepG2-CANX-COX4; 9 µM with HepG2-GM130-SQSTM1; 3 µM in the experiment on HepG2-TUBA1B-RELA; 9 µM in the experiment with WPMY1-ACTB-RAB5A. In addition, the “lowest phenotypically active concentration” value in the experiment on WPMY1-CANX-COX4 and with WPMY1-TP53BP1-CLTA was 9 µM in each case.

Take `O=S(=O)(c1cccc2c(O)nccc12)N1CCCNCC1` [HA 1100 hydrochloride]: the “lowest phenotypically active concentration” value in the experiment with A549-CANX-COX4 is 9 µM; in the experiment on A549-TP53BP1-CLTA, 9 µM; in the experiment on HepG2-CANX-COX4 it was no more than 0.3 µM; in the experiment on HepG2-GM130-SQSTM1, 9 µM; in the experiment on HepG2-TP53BP1-CLTA, 1 µM; in the experiment on WPMY1-ACTB-RAB5A, 9 µM. The “lowest phenotypically active concentration” value with WPMY1-CANX-COX4 came to 3 µM; in the experiment with WPMY1-TP53BP1-CLTA, 9 µM; in the experiment on WPMY1-TUBA1B-RELA, 3 µM.

As for `CC1(C)O[C@@H]2C[C@H]3[C@@H]4C[C@H](F)C5=CC(=O)C=C[C@]5(C)[C@@]4(F)[C@@H](O)C[C@]3(C)[C@]2(C(=O)CO)O1` [fluocinolone acetonide], the “lowest phenotypically active concentration” value with A549-CANX-COX4, in the experiment on A549-TP53BP1-CLTA and with WPMY1-ACTB-RAB5A was no more than 0.3 µM in each case.
